Test results taken from PubChem BioAssay (NCI).
This is part of a sample that, as a whole, favours compounds with a hit. Of some 83,000 tested, about 20% had one in any assay.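 Activity criterion: percent growth below 10, measured after cells in 96-well plates were exposed to a single compound concentration for 48 hours.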 The source made the active and inactive calls.

Tests used:
Assay in all cases: NCI-60 one-dose screen, 48 h (100 = growth as untreated, 0 = no growth, -100 = all killed)
Details in all cases: 10 µM unless noted
SK-MEL-2 melanoma = tested on: SK-MEL-2 melanoma
EKVX NSCLC = tested on: EKVX NSCLC
SN12C renal = tested on: SN12C renal
UO-31 renal = tested on: UO-31 renal
TK-10 renal = tested on: TK-10 renal
ACHN renal = tested on: ACHN renal
CAKI-1 renal = tested on: CAKI-1 renal
A498 renal = tested on: A498 renal
CCRF-CEM leukemia = tested on: CCRF-CEM leukemia
MOLT-4 leukemia = tested on: MOLT-4 leukemia
SR leukemia = tested on: SR leukemia
RPMI-8226 leukemia = tested on: RPMI-8226 leukemia
OVCAR-8 ovarian = tested on: OVCAR-8 ovarian
OVCAR-5 ovarian = tested on: OVCAR-5 ovarian
OVCAR-4 ovarian = tested on: OVCAR-4 ovarian
SK-OV-3 ovarian = tested on: SK-OV-3 ovarian
IGROV1 ovarian = tested on: IGROV1 ovarian
OVCAR-3 ovarian = tested on: OVCAR-3 ovarian
NCI/ADR-RES ovarian = tested on: NCI/ADR-RES ovarian
HS 578T breast = tested on: HS 578T breast

Measured: growth

N#Cc1cncc(-c2ccc3ncnc(Nc4cccc(Cl)c4)c3c2)c1
inactive: SK-MEL-2 melanoma 90.5% | EKVX NSCLC 40.7% | SN12C renal 82.9% | UO-31 renal 71% | TK-10 renal 43.9% | ACHN renal 58.6% | CAKI-1 renal 66.1% | A498 renal 33.4% | CCRF-CEM leukemia 101% | MOLT-4 leukemia 87.5% | SR leukemia 74.3% | RPMI-8226 leukemia 80.3% | OVCAR-8 ovarian 49.1% | OVCAR-5 ovarian 85% | OVCAR-4 ovarian 41.5% | SK-OV-3 ovarian 53.4% | IGROV1 ovarian 45.1% | OVCAR-3 ovarian 58% | NCI/ADR-RES ovarian 72.8%

CCOc1cccc(/C=N/NC(=O)c2cccc(Nc3ccnc(C(F)(F)F)c3)c2)c1O
active: CCRF-CEM leukemia 6.39%
inactive: SK-MEL-2 melanoma 58.7% | EKVX NSCLC 21.3% | SN12C renal 33.2% | UO-31 renal 17.3% | TK-10 renal 49.5% | ACHN renal 24.4% | CAKI-1 renal 18.3% | A498 renal 61.5% | MOLT-4 leukemia 18.2% | SR leukemia 41.4% | RPMI-8226 leukemia 27.3% | OVCAR-5 ovarian 40.9% | OVCAR-4 ovarian 39.1% | SK-OV-3 ovarian 30.2% | IGROV1 ovarian 24.2% | OVCAR-3 ovarian 43.2% | HS 578T breast 43.7% | NCI/ADR-RES ovarian 37.6%

CN1CCN(CC(=O)Nc2ccc3ncnc(Nc4ccc(Oc5cccc(C(F)(F)F)c5)c(Cl)c4)c3c2)CC1
inactive: EKVX NSCLC 31.1% | SN12C renal 51.3% | UO-31 renal 21.7% | TK-10 renal 41.6% | A498 renal 36.3% | OVCAR-8 ovarian 20.9% | OVCAR-5 ovarian 52.9% | SK-OV-3 ovarian 23.2% | NCI/ADR-RES ovarian 46.1%
active: SK-MEL-2 melanoma -15.5% | ACHN renal -63.2% | CAKI-1 renal -18.7% | CCRF-CEM leukemia 6.92% | MOLT-4 leukemia -7.18% | SR leukemia -6.28% | RPMI-8226 leukemia -12.7% | OVCAR-4 ovarian -18.8% | OVCAR-3 ovarian 4.81% | HS 578T breast -12%

O=C(Cn1nnc2ccccc21)N/N=C/c1c[nH]c2ccccc12
inactive: SK-MEL-2 melanoma 38.4% | EKVX NSCLC 62.4% | SN12C renal 45.9% | UO-31 renal 52.4% | TK-10 renal 64.7% | ACHN renal 64.1% | CAKI-1 renal 45.7% | A498 renal 60.4% | CCRF-CEM leukemia 47.7% | MOLT-4 leukemia 29.9% | SR leukemia 18.3% | RPMI-8226 leukemia 45% | OVCAR-5 ovarian 71.9% | OVCAR-4 ovarian 82% | SK-OV-3 ovarian 65.7% | IGROV1 ovarian 54.1% | OVCAR-3 ovarian 22.4% | HS 578T breast 57.5% | NCI/ADR-RES ovarian 47.6%

CCOC(=O)C(Cc1ccc(OC)cc1)C(=O)OCC
inactive: SK-MEL-2 melanoma 43.4% | EKVX NSCLC 69.3% | SN12C renal 40% | UO-31 renal 46.7% | TK-10 renal 46.6% | ACHN renal 44.7% | A498 renal 54.5% | CCRF-CEM leukemia 14.3% | MOLT-4 leukemia 37.7% | SR leukemia 11.6% | OVCAR-5 ovarian 72% | OVCAR-4 ovarian 56.4% | SK-OV-3 ovarian 50% | IGROV1 ovarian 28.1%
active: CAKI-1 renal -14.2% | RPMI-8226 leukemia 0.799% | OVCAR-3 ovarian 2.41%

COc1cc(OC)c(/C=C/C(=O)c2c(O)cc(OC)c(C3CCN(C)CC3)c2OC)c(OC)c1
active: SK-MEL-2 melanoma -57.8% | SN12C renal 4.89% | UO-31 renal -76.2% | TK-10 renal -82.5% | ACHN renal -98.3% | CAKI-1 renal -62.8% | CCRF-CEM leukemia -19.3% | MOLT-4 leukemia -34.4% | SR leukemia -22.2% | RPMI-8226 leukemia -45.3% | OVCAR-8 ovarian 1.17% | OVCAR-5 ovarian -29.8% | SK-OV-3 ovarian -79.7% | OVCAR-3 ovarian -51.1% | HS 578T breast -46.2% | NCI/ADR-RES ovarian -19.3%
inactive: EKVX NSCLC 22.9% | A498 renal 17.8% | OVCAR-4 ovarian 19.3%

COc1ccc(N2CCC(=S)NC2=S)cc1
inactive: SK-MEL-2 melanoma 115% | EKVX NSCLC 104% | SN12C renal 98% | UO-31 renal 84.3% | TK-10 renal 96% | ACHN renal 104% | CAKI-1 renal 85% | A498 renal 108% | CCRF-CEM leukemia 102% | MOLT-4 leukemia 98.9% | SR leukemia 112% | RPMI-8226 leukemia 103% | OVCAR-8 ovarian 99.1% | OVCAR-5 ovarian 104% | OVCAR-4 ovarian 90.1% | SK-OV-3 ovarian 116% | OVCAR-3 ovarian 103% | HS 578T breast 105% | NCI/ADR-RES ovarian 103%

O=C(CN1CCN(c2cc3c(cc2F)c(=O)c(C(=O)O)cn3C2CC2)CC1)N/N=C/c1ccco1
inactive: SK-MEL-2 melanoma 105% | EKVX NSCLC 97.8% | SN12C renal 108% | UO-31 renal 88.3% | TK-10 renal 101% | ACHN renal 98.1% | CAKI-1 renal 99.7% | A498 renal 91.7% | CCRF-CEM leukemia 107% | MOLT-4 leukemia 93.9% | SR leukemia 92.9% | RPMI-8226 leukemia 101% | OVCAR-8 ovarian 98.2% | OVCAR-5 ovarian 85.1% | OVCAR-4 ovarian 105% | SK-OV-3 ovarian 88.8% | OVCAR-3 ovarian 107% | HS 578T breast 95.5% | NCI/ADR-RES ovarian 103%

Cc1ccccc1Nc1cc(O)c2c(=O)cc(-c3ccccc3)oc2c1
active: SR leukemia 7.93% | NCI/ADR-RES ovarian 4.9%
inactive: SK-MEL-2 melanoma 65.7% | EKVX NSCLC 35.5% | SN12C renal 31.8% | UO-31 renal 42.3% | TK-10 renal 110% | ACHN renal 34.5% | CAKI-1 renal 39% | A498 renal 31.3% | CCRF-CEM leukemia 29.5% | MOLT-4 leukemia 25.8% | RPMI-8226 leukemia 29.7% | OVCAR-8 ovarian 52.5% | OVCAR-5 ovarian 89.2% | OVCAR-4 ovarian 53.1% | SK-OV-3 ovarian 59.3% | HS 578T breast 44.7%

CCN1C2CCC1/C(=C\c1ccc(F)cc1)C(=O)/C2=C/c1ccc(F)cc1
inactive: SK-MEL-2 melanoma 58.9% | EKVX NSCLC 57.2% | SN12C renal 44.5% | UO-31 renal 53.6% | TK-10 renal 74.2% | ACHN renal 48.6% | CAKI-1 renal 66.4% | A498 renal 58.7% | CCRF-CEM leukemia 18.2% | MOLT-4 leukemia 13.9% | SR leukemia 24.5% | RPMI-8226 leukemia 18.5% | OVCAR-8 ovarian 12.5% | OVCAR-5 ovarian 73.4% | OVCAR-4 ovarian 47.3% | SK-OV-3 ovarian 62% | OVCAR-3 ovarian 11% | HS 578T breast 66.3% | NCI/ADR-RES ovarian 17.4%

O=C1/C(=C\c2ccccn2)c2ccccc2N1c1c(Cl)cccc1Cl
active: CAKI-1 renal -1.37% | CCRF-CEM leukemia 8.81% | MOLT-4 leukemia 3.48% | SR leukemia -4.3% | RPMI-8226 leukemia -12.5% | OVCAR-8 ovarian 4.47% | OVCAR-4 ovarian 3.21% | NCI/ADR-RES ovarian -26.7%
inactive: SK-MEL-2 melanoma 48.8% | EKVX NSCLC 27.2% | SN12C renal 18.1% | UO-31 renal 16.8% | TK-10 renal 52% | ACHN renal 19.6% | A498 renal 21.3% | OVCAR-5 ovarian 122% | SK-OV-3 ovarian 27.4% | OVCAR-3 ovarian 27.4% | HS 578T breast 22.9%

C#COc1cccc(Nc2ncnc3cc(NC(=O)[C@@H](C)Cl)ccc23)c1
active: CCRF-CEM leukemia 3.09% [6.25 µM] | SR leukemia 1.44% [6.25 µM] | RPMI-8226 leukemia -6.79% [6.25 µM] | SK-OV-3 ovarian -5.9% [6.25 µM] | IGROV1 ovarian 8.48% [6.25 µM] | OVCAR-3 ovarian -6.96% [6.25 µM] | NCI/ADR-RES ovarian 6.35% [6.25 µM]
inactive: SK-MEL-2 melanoma 27.4% [6.25 µM] | EKVX NSCLC 36.7% [6.25 µM] | SN12C renal 22% [6.25 µM] | UO-31 renal 29.2% [6.25 µM] | TK-10 renal 10.6% [6.25 µM] | ACHN renal 20.8% [6.25 µM] | CAKI-1 renal 19.4% [6.25 µM] | A498 renal 11.8% [6.25 µM] | MOLT-4 leukemia 11.4% [6.25 µM] | OVCAR-5 ovarian 25% [6.25 µM] | OVCAR-4 ovarian 52.8% [6.25 µM] | HS 578T breast 17.4% [6.25 µM]

O=C(N/N=C/c1cc(Cl)ccc1O)c1ccccc1Nc1ccnc(C(F)(F)F)c1
inactive: SK-MEL-2 melanoma 90.7% | EKVX NSCLC 22.9% | SN12C renal 20.7% | UO-31 renal 21.1% | TK-10 renal 46.4% | ACHN renal 14.9% | CAKI-1 renal 34.6% | A498 renal 65.7% | CCRF-CEM leukemia 12.4% | MOLT-4 leukemia 55% | SR leukemia 105% | RPMI-8226 leukemia 47.2% | OVCAR-8 ovarian 63.5% | OVCAR-5 ovarian 57.4% | OVCAR-4 ovarian 28.7% | SK-OV-3 ovarian 25% | OVCAR-3 ovarian 38% | HS 578T breast 75% | NCI/ADR-RES ovarian 22.6%

Cc1ccc(C)c2c(C)c(C(=O)Nc3cccc(-n4cccn4)c3)oc12
inactive: SK-MEL-2 melanoma 66.3% [50 µM] | EKVX NSCLC 53.8% [50 µM] | SN12C renal 70% [50 µM] | UO-31 renal 40.7% [50 µM] | TK-10 renal 82.1% [50 µM] | ACHN renal 64.9% [50 µM] | CAKI-1 renal 44.6% [50 µM] | A498 renal 55.6% [50 µM] | CCRF-CEM leukemia 42.4% [50 µM] | MOLT-4 leukemia 42.2% [50 µM] | SR leukemia 56.7% [50 µM] | RPMI-8226 leukemia 43.8% [50 µM] | OVCAR-5 ovarian 93.6% [50 µM] | OVCAR-4 ovarian 50.4% [50 µM] | SK-OV-3 ovarian 111% [50 µM] | IGROV1 ovarian 76.3% [50 µM] | OVCAR-3 ovarian 82% [50 µM] | HS 578T breast 81.1% [50 µM] | NCI/ADR-RES ovarian 54.3% [50 µM]

COc1ccc(C(=O)Cn2c(C(=O)c3ccc(Cl)cc3)nc3ccccc32)cc1
inactive: SK-MEL-2 melanoma 73.4% | EKVX NSCLC 90.9% | SN12C renal 65.1% | UO-31 renal 54.7% | TK-10 renal 99.6% | ACHN renal 65.5% | CAKI-1 renal 63.5% | A498 renal 77.9% | CCRF-CEM leukemia 39.2% | MOLT-4 leukemia 48.5% | SR leukemia 26.9% | RPMI-8226 leukemia 13% | OVCAR-5 ovarian 90.4% | OVCAR-4 ovarian 62.4% | SK-OV-3 ovarian 98.8% | IGROV1 ovarian 39.7% | OVCAR-3 ovarian 52% | HS 578T breast 47.2% | NCI/ADR-RES ovarian 35.9%
